# ChEMBL document CHEMBL1961873, “Compounds: GSK PKIS; Assays: Nanosyn kinase panel” (2012)
# Columns and labels:
# [1] = biological target: Serine/threonine-protein kinase PAK 6 (Homo sapiens) (UniProt Q9NQU5); settings: at 1 µM;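 further: values are mean percent inhibition of PAK6 kinase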
# [2] = system: Tyrosine-protein kinase ABL1 (Homo sapiens), P00519 [E255K]; settings: at 0.1 µM
# [3] = system: Tyrosine-protein kinase ABL1 (Homo sapiens), P00519 [E255K]; settings: at 1 µM
# [4] = system: Tyrosine-protein kinase ABL1 (Homo sapiens), P00519 [H396P]; settings: at 0.1 µM
# [5] = system: Tyrosine-protein kinase ABL1 (Homo sapiens), P00519 [H396P]; settings: at 1 µM
# [6] = system: Tyrosine-protein kinase ABL1 (Homo sapiens), P00519 [M351T]; settings: at 0.1 µM
# [7] = system: Tyrosine-protein kinase ABL1 (Homo sapiens), P00519 [M351T]; settings: at 1 µM
# [8] = system: Tyrosine-protein kinase ABL1 (Homo sapiens), P00519 [Q252H]; settings: at 0.1 µM
# [9] = system: Tyrosine-protein kinase ABL1 (Homo sapiens), P00519 [Q252H]; settings: at 1 µM
# [10] = system: Tyrosine-protein kinase ABL1 (Homo sapiens), P00519 [T315I]; settings: at 0.1 µM
# [11] = system: Tyrosine-protein kinase ABL1 (Homo sapiens), P00519 [T315I]; settings: at 1 µM
# [12] = system: Tyrosine-protein kinase ABL1 (Homo sapiens), P00519 [Y253F]; settings: at 0.1 µM
# [13] = system: Tyrosine-protein kinase ABL1 (Homo sapiens), P00519 [Y253F]; settings: at 1 µM
# [14] = biological target: Tyrosine-protein kinase ABL1 (Homo sapiens) (UniProt P00519); settings: at 0.1 µM
# [15] = biological target: Tyrosine-protein kinase ABL1 (Homo sapiens) (UniProt P00519); settings: at 1 µM
# [16] = biological target: ALK tyrosine kinase receptor (Homo sapiens) (UniProt Q9UM73); settings: at 0.1 µM
# ALK tyrosine kinase receptor (Homo sapiens), sequence (Q9UM73 19-1620 limits assumed): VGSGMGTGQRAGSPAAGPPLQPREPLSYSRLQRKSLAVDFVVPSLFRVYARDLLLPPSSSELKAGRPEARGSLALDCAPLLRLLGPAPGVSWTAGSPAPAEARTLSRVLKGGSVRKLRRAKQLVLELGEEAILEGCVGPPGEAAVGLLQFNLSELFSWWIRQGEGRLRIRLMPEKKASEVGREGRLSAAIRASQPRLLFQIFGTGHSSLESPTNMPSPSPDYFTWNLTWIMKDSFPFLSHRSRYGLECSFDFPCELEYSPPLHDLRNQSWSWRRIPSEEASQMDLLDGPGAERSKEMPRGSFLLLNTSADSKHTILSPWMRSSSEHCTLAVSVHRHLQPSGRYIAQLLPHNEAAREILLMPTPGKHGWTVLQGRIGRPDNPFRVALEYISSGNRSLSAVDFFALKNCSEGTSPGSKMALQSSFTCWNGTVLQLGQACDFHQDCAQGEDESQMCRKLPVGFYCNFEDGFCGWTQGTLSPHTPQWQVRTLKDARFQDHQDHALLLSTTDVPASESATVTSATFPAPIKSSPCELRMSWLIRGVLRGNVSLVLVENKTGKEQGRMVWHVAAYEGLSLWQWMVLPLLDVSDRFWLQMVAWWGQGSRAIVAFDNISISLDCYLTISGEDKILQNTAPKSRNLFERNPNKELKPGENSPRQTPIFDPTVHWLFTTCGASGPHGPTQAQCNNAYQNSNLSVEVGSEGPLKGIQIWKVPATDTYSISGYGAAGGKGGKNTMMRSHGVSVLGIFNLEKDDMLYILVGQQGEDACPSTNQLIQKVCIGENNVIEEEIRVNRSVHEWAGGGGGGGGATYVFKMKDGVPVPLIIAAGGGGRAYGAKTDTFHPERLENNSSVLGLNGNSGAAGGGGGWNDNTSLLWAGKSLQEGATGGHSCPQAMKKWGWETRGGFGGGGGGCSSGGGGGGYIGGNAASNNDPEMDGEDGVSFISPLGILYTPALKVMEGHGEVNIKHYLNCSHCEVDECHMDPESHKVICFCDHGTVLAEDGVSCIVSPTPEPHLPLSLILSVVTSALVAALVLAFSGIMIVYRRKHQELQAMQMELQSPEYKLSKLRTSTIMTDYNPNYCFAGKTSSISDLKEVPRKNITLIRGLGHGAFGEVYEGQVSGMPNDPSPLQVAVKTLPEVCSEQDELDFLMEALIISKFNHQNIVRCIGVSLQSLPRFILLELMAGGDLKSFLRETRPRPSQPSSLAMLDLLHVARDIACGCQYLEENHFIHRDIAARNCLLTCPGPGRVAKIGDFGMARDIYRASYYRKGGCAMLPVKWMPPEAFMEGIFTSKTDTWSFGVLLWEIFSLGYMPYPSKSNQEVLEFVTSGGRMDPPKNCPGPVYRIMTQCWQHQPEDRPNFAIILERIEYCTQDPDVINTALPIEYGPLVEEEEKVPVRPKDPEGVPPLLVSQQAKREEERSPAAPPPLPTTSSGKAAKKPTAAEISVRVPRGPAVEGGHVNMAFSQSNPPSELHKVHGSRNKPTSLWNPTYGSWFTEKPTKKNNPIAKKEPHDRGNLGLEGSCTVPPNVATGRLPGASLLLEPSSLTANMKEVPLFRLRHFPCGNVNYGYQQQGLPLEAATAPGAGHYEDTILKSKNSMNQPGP
# [17] = biological target: ALK tyrosine kinase receptor (Homo sapiens) (UniProt Q9UM73); settings: at 1 µM
# [18] = biological target: Tyrosine-protein kinase ABL2 (Homo sapiens) (UniProt P42684); settings: at 0.1 µM
# Tyrosine-protein kinase ABL2 (Homo sapiens), sequence (P42684 whole entry): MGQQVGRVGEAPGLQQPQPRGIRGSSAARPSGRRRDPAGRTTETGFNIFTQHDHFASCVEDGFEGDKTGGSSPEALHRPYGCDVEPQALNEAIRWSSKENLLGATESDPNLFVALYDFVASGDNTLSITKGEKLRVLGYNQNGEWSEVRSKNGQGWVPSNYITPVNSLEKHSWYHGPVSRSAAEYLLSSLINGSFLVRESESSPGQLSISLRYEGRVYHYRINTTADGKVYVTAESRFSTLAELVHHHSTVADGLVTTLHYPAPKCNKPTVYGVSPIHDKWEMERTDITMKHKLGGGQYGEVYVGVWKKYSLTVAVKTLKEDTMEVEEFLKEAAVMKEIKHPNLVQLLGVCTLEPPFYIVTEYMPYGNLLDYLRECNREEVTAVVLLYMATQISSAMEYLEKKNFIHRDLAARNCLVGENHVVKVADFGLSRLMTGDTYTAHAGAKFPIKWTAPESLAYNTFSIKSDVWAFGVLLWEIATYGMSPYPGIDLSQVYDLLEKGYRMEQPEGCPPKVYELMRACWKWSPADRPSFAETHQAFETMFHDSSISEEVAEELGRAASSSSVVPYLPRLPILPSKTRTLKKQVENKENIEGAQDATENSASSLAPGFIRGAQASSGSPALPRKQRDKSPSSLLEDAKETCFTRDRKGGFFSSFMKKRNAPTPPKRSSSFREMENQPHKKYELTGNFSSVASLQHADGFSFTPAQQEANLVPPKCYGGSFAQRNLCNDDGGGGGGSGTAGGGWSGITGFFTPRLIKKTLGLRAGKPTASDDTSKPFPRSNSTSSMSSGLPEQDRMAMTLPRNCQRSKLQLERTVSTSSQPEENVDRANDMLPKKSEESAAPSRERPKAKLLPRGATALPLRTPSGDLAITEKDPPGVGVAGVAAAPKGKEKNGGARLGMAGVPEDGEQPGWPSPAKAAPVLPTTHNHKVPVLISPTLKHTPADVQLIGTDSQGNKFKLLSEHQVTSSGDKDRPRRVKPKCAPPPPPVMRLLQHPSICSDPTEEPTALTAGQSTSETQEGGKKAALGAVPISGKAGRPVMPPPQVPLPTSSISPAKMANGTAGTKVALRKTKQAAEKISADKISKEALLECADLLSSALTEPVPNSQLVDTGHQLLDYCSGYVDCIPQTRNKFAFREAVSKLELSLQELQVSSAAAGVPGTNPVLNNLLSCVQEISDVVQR
# [19] = biological target: Tyrosine-protein kinase ABL2 (Homo sapiens) (UniProt P42684); settings: at 1 µM
# [20] = biological target: Tyrosine-protein kinase receptor UFO (Homo sapiens) (UniProt P30530); settings: at 0.1 µM;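 further: values are mean percent inhibition of AXL from the GSK PKIS screen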
# Tyrosine-protein kinase receptor UFO (Homo sapiens), sequence (P30530 whole entry): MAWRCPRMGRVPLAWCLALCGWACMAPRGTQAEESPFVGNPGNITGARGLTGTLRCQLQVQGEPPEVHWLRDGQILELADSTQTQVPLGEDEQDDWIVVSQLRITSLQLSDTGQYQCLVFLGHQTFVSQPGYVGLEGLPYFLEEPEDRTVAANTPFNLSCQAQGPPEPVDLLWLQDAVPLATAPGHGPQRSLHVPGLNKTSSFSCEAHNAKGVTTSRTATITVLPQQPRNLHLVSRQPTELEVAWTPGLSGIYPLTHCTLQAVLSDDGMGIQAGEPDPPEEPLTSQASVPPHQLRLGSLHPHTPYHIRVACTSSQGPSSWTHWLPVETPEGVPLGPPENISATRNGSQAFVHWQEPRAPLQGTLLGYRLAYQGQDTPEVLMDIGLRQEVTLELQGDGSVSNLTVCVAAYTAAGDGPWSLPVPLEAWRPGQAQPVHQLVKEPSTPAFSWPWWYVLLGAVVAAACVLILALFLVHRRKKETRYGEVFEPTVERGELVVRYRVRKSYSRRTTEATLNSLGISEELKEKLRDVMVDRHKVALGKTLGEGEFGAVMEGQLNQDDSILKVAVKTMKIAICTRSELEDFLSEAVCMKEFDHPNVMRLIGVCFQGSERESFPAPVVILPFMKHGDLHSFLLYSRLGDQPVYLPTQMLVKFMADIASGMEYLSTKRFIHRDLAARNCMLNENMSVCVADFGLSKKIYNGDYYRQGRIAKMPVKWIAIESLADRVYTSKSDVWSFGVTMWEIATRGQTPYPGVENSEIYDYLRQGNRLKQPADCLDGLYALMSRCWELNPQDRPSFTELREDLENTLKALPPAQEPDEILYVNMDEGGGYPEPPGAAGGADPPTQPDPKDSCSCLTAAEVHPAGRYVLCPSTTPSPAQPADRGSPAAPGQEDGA
# Serine/threonine-protein kinase PAK 6 (Homo sapiens), sequence (Q9NQU5 whole entry, looked up): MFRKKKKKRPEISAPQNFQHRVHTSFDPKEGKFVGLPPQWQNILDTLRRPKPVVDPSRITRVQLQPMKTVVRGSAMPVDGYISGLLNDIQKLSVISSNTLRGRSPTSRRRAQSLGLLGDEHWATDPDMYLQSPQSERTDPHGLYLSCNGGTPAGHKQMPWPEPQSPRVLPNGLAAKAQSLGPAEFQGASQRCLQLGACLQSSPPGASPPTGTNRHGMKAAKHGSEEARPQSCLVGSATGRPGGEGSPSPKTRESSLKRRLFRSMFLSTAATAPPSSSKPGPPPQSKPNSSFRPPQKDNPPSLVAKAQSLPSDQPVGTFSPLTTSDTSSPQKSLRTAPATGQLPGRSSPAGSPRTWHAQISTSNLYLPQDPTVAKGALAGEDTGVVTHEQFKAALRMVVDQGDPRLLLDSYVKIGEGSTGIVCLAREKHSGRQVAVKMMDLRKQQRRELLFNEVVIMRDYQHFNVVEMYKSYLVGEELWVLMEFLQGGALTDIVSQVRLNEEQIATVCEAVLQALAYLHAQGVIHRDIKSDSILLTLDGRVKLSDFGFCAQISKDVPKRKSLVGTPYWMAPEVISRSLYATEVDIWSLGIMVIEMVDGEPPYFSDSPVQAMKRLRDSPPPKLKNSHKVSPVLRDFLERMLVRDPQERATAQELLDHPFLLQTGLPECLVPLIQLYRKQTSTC
smiles,measurement,setting,value
COc1cccc(COc2cc(-n3cnc4ccccc43)sc2C(N)=O)c1,inhibition,[1],-1.23%
same,inhibition,[2],-0.78%
same,inhibition,[3],-0.15%
same,inhibition,[4],-1.23%
same,inhibition,[5],3.19%
same,inhibition,[6],-1.62%
same,inhibition,[7],2.97%
same,inhibition,[8],-0.55%
same,inhibition,[9],3.14%
same,inhibition,[10],-1.92%
same,inhibition,[11],0.66%
same,inhibition,[12],-1.91%
same,inhibition,[13],2.67%
same,inhibition,[14],-2.41%
same,inhibition,[15],0.81%
same,inhibition,[16],-0.33%
same,inhibition,[17],2.9%
same,inhibition,[18],-0.24%
same,inhibition,[19],0.86%
same,inhibition,[20],0.14%
COc1cccc(-n2ncc3c(N/N=C/c4ccncc4)ncnc32)c1,inhibition,[1],-8.53%
same,inhibition,[2],77%
same,inhibition,[3],93.9%
same,inhibition,[4],82.9%
same,inhibition,[5],94.9%
same,inhibition,[6],82.3%
same,inhibition,[7],94%
same,inhibition,[8],87.2%
same,inhibition,[9],95.7%
same,inhibition,[10],42.4%
same,inhibition,[11],85.2%
same,inhibition,[12],84.5%
same,inhibition,[13],94.9%
same,inhibition,[14],69.3%
same,inhibition,[15],89%
same,inhibition,[16],3.94%
same,inhibition,[17],7.96%
same,inhibition,[18],47.8%
same,inhibition,[19],82.8%
same,inhibition,[20],-5.41%
Fc1ccc(-c2ncn(C3CCNCC3)c2-c2ccnc(Oc3ccccc3)n2)cc1,inhibition,[1],-6.64%
same,inhibition,[2],-0.56%
same,inhibition,[3],1.05%
same,inhibition,[4],2.03%
same,inhibition,[5],1.85%
same,inhibition,[6],-0.31%
same,inhibition,[7],-0.15%
same,inhibition,[8],1.55%
same,inhibition,[9],2.19%
same,inhibition,[10],-0.76%
same,inhibition,[11],-0.9%
same,inhibition,[12],1.35%
same,inhibition,[13],2.58%
same,inhibition,[14],-2.46%
same,inhibition,[15],-4.75%
same,inhibition,[16],-2.73%
same,inhibition,[17],-0.15%
same,inhibition,[18],-2.93%
same,inhibition,[19],-3.16%
same,inhibition,[20],-4.72%
CCn1c(-c2nonc2N)nc2c(C#CC(C)(C)O)nc(O[C@@H](CN)c3ccccc3)cc21,inhibition,[1],67.6%
same,inhibition,[2],-0.39%
same,inhibition,[3],-0.58%
same,inhibition,[4],-0.59%
same,inhibition,[5],-0.29%
same,inhibition,[6],0.75%
same,inhibition,[7],5.14%
same,inhibition,[8],-0.46%
same,inhibition,[9],0.03%
same,inhibition,[10],1.03%
same,inhibition,[11],4.28%
same,inhibition,[12],-0.01%
same,inhibition,[13],0.57%
same,inhibition,[14],0.27%
same,inhibition,[15],5.55%
same,inhibition,[16],0.41%
same,inhibition,[17],19.6%
same,inhibition,[18],1.15%
same,inhibition,[19],6.91%
same,inhibition,[20],1.96%
CCn1c(-c2nonc2N)nc2c(C#CC(C)(C)O)ncc(OC[C@@H]3CCCN3)c21,inhibition,[1],58.4%
same,inhibition,[2],-0.36%
same,inhibition,[3],-0.79%
same,inhibition,[4],1.51%
same,inhibition,[5],6.5%
same,inhibition,[6],-0.07%
same,inhibition,[7],1.33%
same,inhibition,[8],1.26%
same,inhibition,[9],-0.4%
same,inhibition,[10],0.19%
same,inhibition,[11],0.65%
same,inhibition,[12],0.65%
same,inhibition,[13],-0.13%
same,inhibition,[14],1.81%
same,inhibition,[15],-0.45%
same,inhibition,[16],-0.46%
same,inhibition,[17],1.45%
same,inhibition,[18],1.42%
same,inhibition,[19],2.28%
same,inhibition,[20],0.65%
Cc1cc(-c2ccco2)cc(C)c1/C=C/c1cncc(-c2nn[nH]n2)c1,inhibition,[1],3.04%
same,inhibition,[2],0.2%
same,inhibition,[3],2.01%
same,inhibition,[4],1.54%
same,inhibition,[5],4.02%
same,inhibition,[6],3.02%
same,inhibition,[7],4.16%
same,inhibition,[8],1.99%
same,inhibition,[9],4.16%
same,inhibition,[10],0.41%
same,inhibition,[11],2.45%
same,inhibition,[12],1.92%
same,inhibition,[13],4.15%
same,inhibition,[14],2.83%
same,inhibition,[15],4.58%
same,inhibition,[16],2.41%
same,inhibition,[17],2.74%
same,inhibition,[18],2.77%
same,inhibition,[19],8.69%
same,inhibition,[20],0.06%
NS(=O)(=O)c1ccc(N/C=C2\C(=O)Nc3ccc4ncsc4c32)cc1,inhibition,[1],-3.07%
same,inhibition,[2],3.53%
same,inhibition,[3],21.2%
same,inhibition,[4],7.89%
same,inhibition,[5],31.5%
same,inhibition,[6],5.55%
same,inhibition,[7],30.6%
same,inhibition,[8],9.38%
same,inhibition,[9],38.7%
same,inhibition,[10],6.29%
same,inhibition,[11],41.1%
same,inhibition,[12],5.62%
same,inhibition,[13],32.9%
same,inhibition,[14],8.9%
same,inhibition,[15],32.9%
same,inhibition,[16],4.55%
same,inhibition,[17],15.1%
same,inhibition,[18],5.92%
same,inhibition,[19],21.8%
same,inhibition,[20],-3.83%
NC(=O)c1sc(-n2cnc3cc(C(F)(F)F)ccc32)cc1OCc1ccccc1Br,inhibition,[1],0.31%
same,inhibition,[2],2.61%
same,inhibition,[3],3.23%
same,inhibition,[4],3.11%
same,inhibition,[5],3.6%
same,inhibition,[6],2.27%
same,inhibition,[7],2.72%
same,inhibition,[8],1.81%
same,inhibition,[9],2.64%
same,inhibition,[10],1.04%
same,inhibition,[11],1.66%
same,inhibition,[12],4.14%
same,inhibition,[13],4.68%
same,inhibition,[14],3.16%
same,inhibition,[15],3.85%
same,inhibition,[16],1.22%
same,inhibition,[17],1.22%
same,inhibition,[18],2.86%
same,inhibition,[19],4.58%
same,inhibition,[20],-0.22%
COc1cc(C=NNc2ncnc3c2cnn3Cc2ccccc2)ccc1O,inhibition,[1],-8.83%
same,inhibition,[2],32.5%
same,inhibition,[3],82.7%
same,inhibition,[4],52.3%
same,inhibition,[5],90%
same,inhibition,[6],54.1%
same,inhibition,[7],89.2%
same,inhibition,[8],57.7%
same,inhibition,[9],92.2%
same,inhibition,[10],12.6%
same,inhibition,[11],61.6%
same,inhibition,[12],52.2%
same,inhibition,[13],90.8%
same,inhibition,[14],40.6%
same,inhibition,[15],71.9%
same,inhibition,[16],-4.96%
same,inhibition,[17],-2.43%
same,inhibition,[18],20.3%
same,inhibition,[19],49.2%
same,inhibition,[20],5.07%
CCn1c(-c2nonc2N)nc2c(C#CC(C)(C)O)ncc(OCC3CCNCC3)c21,inhibition,[1],69.3%
same,inhibition,[2],-0.11%
same,inhibition,[3],4.95%
same,inhibition,[4],1.89%
same,inhibition,[5],4.52%
same,inhibition,[6],-1.14%
same,inhibition,[7],5.41%
same,inhibition,[8],1.06%
same,inhibition,[9],3.85%
same,inhibition,[10],0.9%
same,inhibition,[11],4.1%
same,inhibition,[12],2.44%
same,inhibition,[13],5.73%
same,inhibition,[14],-2.19%
same,inhibition,[15],2.09%
same,inhibition,[16],-2.65%
same,inhibition,[17],0.19%
same,inhibition,[18],-1.08%
same,inhibition,[19],-2.22%
same,inhibition,[20],-2.5%
NS(=O)(=O)c1ccc(-c2ccc3c(NC(=O)C4CC4)n[nH]c3c2)cc1,inhibition,[1],9.03%
same,inhibition,[2],2.79%
same,inhibition,[3],7.46%
same,inhibition,[4],4.05%
same,inhibition,[5],17.1%
same,inhibition,[6],3.23%
same,inhibition,[7],16.9%
same,inhibition,[8],6.44%
same,inhibition,[9],8.2%
same,inhibition,[10],5.41%
same,inhibition,[11],15.1%
same,inhibition,[12],4.41%
same,inhibition,[13],8.81%
same,inhibition,[14],8.32%
same,inhibition,[15],14.2%
same,inhibition,[16],2.73%
same,inhibition,[17],3.11%
same,inhibition,[18],6.43%
same,inhibition,[19],7.09%
same,inhibition,[20],-4.27%
COc1cc2c(cc1Nc1nc(Nc3ccsc3C(N)=O)c3cc[nH]c3n1)N(C(=O)CN(C)C)CCC2,inhibition,[1],5.48%
same,inhibition,[4],-3.59%
same,inhibition,[5],-0.29%
same,inhibition,[6],1.67%
same,inhibition,[7],3.14%
same,inhibition,[8],1.29%
same,inhibition,[9],3.2%
same,inhibition,[10],0.06%
same,inhibition,[11],2.06%
same,inhibition,[12],1.77%
same,inhibition,[13],5.17%
same,inhibition,[14],1.69%
same,inhibition,[15],3.88%
same,inhibition,[16],83.9%
same,inhibition,[17],85.4%
same,inhibition,[18],5.49%
same,inhibition,[19],8.21%
same,inhibition,[20],22.9%
Nc1nonc1-c1nc2cnccc2n1C1CCCCC1,inhibition,[1],-4.16%
same,inhibition,[2],-1.63%
same,inhibition,[3],-0.67%
same,inhibition,[4],-1.2%
same,inhibition,[5],-0.69%
same,inhibition,[6],1.15%
same,inhibition,[7],3.69%
same,inhibition,[8],-2.14%
same,inhibition,[9],1.64%
same,inhibition,[10],-1.05%
same,inhibition,[11],-0.01%
same,inhibition,[12],-0.51%
same,inhibition,[13],2.63%
same,inhibition,[14],-0.08%
same,inhibition,[15],7.12%
same,inhibition,[16],-2.37%
same,inhibition,[17],2.16%
same,inhibition,[18],1.35%
same,inhibition,[19],3.74%
same,inhibition,[20],4.13%
CCn1c(-c2nonc2N)nc2c(C#CCN)ncc(OCCCN)c21,inhibition,[1],2.6%
same,inhibition,[2],-4.53%
same,inhibition,[3],-4.45%
same,inhibition,[4],-4.29%
same,inhibition,[5],-0.59%
same,inhibition,[6],-1.57%
same,inhibition,[7],1.28%
same,inhibition,[8],-2.52%
same,inhibition,[9],0.94%
same,inhibition,[10],-2.53%
same,inhibition,[11],1.94%
same,inhibition,[12],-2.47%
same,inhibition,[13],-2.94%
same,inhibition,[14],1.03%
same,inhibition,[15],2.03%
same,inhibition,[16],-6.6%
same,inhibition,[17],-0.9%
same,inhibition,[18],-2.47%
same,inhibition,[19],-0.76%
same,inhibition,[20],7.73%
